# Screens from PubChem.
# Most compounds without a hit are left out; they make up all but 3.5% or so of the library.
# Pf apPOL block: Pf-apPOL DNA polymerase inhibition; Recombinant Pf-apPOL, molecular beacon fluorescence, 1.5 h; inhibition, % at 10 µM; 0.25% of 210,000 active
# mHTT CaM bind: mHTT-calmodulin interaction abrogation | AlphaScreen His-mHTT/GST-CaM binding, luminescence | inhibition, % at 15 µM | 3.6% of 190,000 active | AID 1671202;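 note: 0% = both proteins with DMSO and 100% = one protein alone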
# Starred values were filed as active, the others as inactive; x = no result given. Cut-off read from the data, not from the text of the source: active = inhibition above about 50%; inactive = the rest.
SMILES,Pf apPOL block,mHTT CaM bind
O=C(Nc1ccc(I)cc1Cl)c1ncn[nH]1,-6,96*
COc1ccc(C2CC(c3ccc(F)cc3)=NN2C(=O)CN2CCOCC2)cc1 (centres undefined),-4,64*
O=C(NCc1ccccc1Cl)c1cc2n(n1)CCCN(Cc1cccc(F)c1)C2=O,-2,8
O=C1CCCC(=O)N1CCS(=O)(=O)N1CCN(S(=O)(=O)C2CC2)CC1,1,-18
Cc1ccc2ncc3c(=O)n(CC(=O)Nc4cccc(F)c4)[nH]c3c2c1,0,81*
CN(C)S(=O)(=O)c1ccc(C(=O)NCc2ccc3[nH]c4c(c3c2)CCCC4)cc1,-6,29
Cc1c(Cc2ccccc2)sc(N)c1C(N)=O,-6,75*
Cc1nc2n(n1)C=COc1ccccc1-2,x,-6
Cc1ccc(NC(=O)C2CCCN(S(=O)(=O)c3cccs3)C2)cn1 (centres undefined),-1,-3
Cc1ccc(C2CC(c3cc(Cl)ccc3O)=NC3(CCN(C)CC3)N2)cc1 (centres undefined),6,100*
COc1cc(C(CCN2CCOCC2)c2c(OC)cc(OC)c3ccc(=O)oc23)cc(OC)c1OC (centres undefined),-14,29
N#Cc1cccc(C(=O)NCC(O)C2CCCCC2)c1 (centres undefined),-9,-18
O=C(Nc1ccc(Oc2ccccc2)cc1)c1ccncc1,0,12
Cc1cc(C)cc(N=Cc2[nH]c3ccc(Br)c(Cl)c3c2O)c1,-3,4
COC(=O)C1CN(Cc2ccc(F)cc2)CCS(=O)(=O)N1Cc1ccc(C(F)(F)F)cc1 (centres undefined),-3,69*
O=C(Nc1ccc(-c2nc3cc(Cl)ccc3o2)cc1)c1ncn[nH]1,-180,83*
CCN(CC)C(=O)c1cc2c(n1C)CCN(Cc1ccc(F)cc1)C2,-3,34
O=C(CSc1ccccc1)Nc1nnc(-c2cc(Cl)sc2Cl)o1,-2,-5
Cc1ccc(S(=O)(=O)c2nc(S(C)(=O)=O)sc2NCCc2ccccc2)cc1,-3,3
COc1cccc(-c2noc(C3CCCN3C(=O)Nc3ccc(C)cc3C)n2)c1 (centres undefined),-2,4
O=C(Nc1ccccc1N1CCOCC1)c1cccc(Cl)c1Cl,0,-10
O=C(NCc1cccnc1)c1cc(-c2ccc(Cl)s2)nc2ccccc12,0,0
CCC(C(=O)O)N1C(=O)C(=Cc2cc(OC)c(OC)c(OC)c2)SC1=S (centres undefined),2,19
CCOc1ccc(-c2cc(=O)n(CC(=O)NCCn3ncccc3=O)cn2)cc1,-1,-7
CCOC(=O)CCc1c(CC(=O)OCC)c[nH]c1C=NO,99*,x
SMILES,Pf apPOL block,mHTT CaM bind
O=C(Cc1ccccc1F)N1CCc2[nH]cnc2C1c1ccccc1 (centres undefined),-5,7
O=C(Nc1ccc(F)c(F)c1)c1ccc(F)c(S(=O)(=O)NCCc2ccc(Cl)cc2)c1,-23,50*
CN(C)S(=O)(=O)Oc1ccc(-c2noc(-c3ccc(Oc4cc(Cl)cc(Cl)c4)o3)n2)cc1,59*,x
COc1ccc(OC)c(C=C2Oc3c(ccc4c3CN(Cc3ccccn3)CO4)C2=O)c1,47,100*
N#CC1=C(N)SC(N)=C(C#N)C1c1ccc(-c2ccccc2)cc1,0,52*
CCOc1ccc(CNC(=O)C2CCN(c3cncnc3N3CCOCC3)CC2)cc1,-3,6
COc1ccc(C2/C=C\CN(Cc3ccco3)[C@@H](C)C(=O)N2Cc2ccc(F)cc2)cc1 (some centres undefined),-6,93*
COc1ccc(CN2COc3cc(C)c(Cl)c(C)c3C2)cc1,-2,2
COc1ccc(S(=O)(=O)N2CCCC(C)(C(=O)NCc3ccccc3C)C2)cc1 (centres undefined),-1,0
NNC(=O)COc1ccc(OC(F)(F)F)cc1,-10,x
CC1(C)Cc2c(sc3nc(SCC(=O)O)n(-c4ccccc4)c(=O)c23)CO1,3,-1
CCCOc1ccc(C(=O)Nc2cccc(C(C)=O)c2)cc1,-3,1
CSc1nc2ccc(NC(=O)c3cccc([N+](=O)[O-])c3)cc2s1,-1,6
COc1cc(NC(=O)N2CCCC2c2ccc(C)cc2)cc(OC)c1OC (centres undefined),-1,1
COc1cc(C=C2SC(=S)N(CC(=O)O)C2=O)ccc1O,-12,27
N#CC1=C(N)Oc2n[nH]c(-c3ccncc3)c2C1c1ccccc1C(=O)O (centres undefined),-2,4
CCOc1ncccc1CNC(=O)c1ccccc1Br,-3,-5
c1ccc(OCCCOc2ccccc2)cc1,-2,-124
O=C(c1ccccc1)N1CCN(c2ccc([N+](=O)[O-])cc2Cl)CC1,-1,4
CC(C)c1ccc(-c2csc(N)n2)cc1,-1,18
Cc1ccc(N(CN2C(=O)c3ccc([N+](=O)[O-])cc3C2=O)C(=O)c2ccco2)cc1,-6,10
COC(=O)c1cccc(C(=O)N2CCN(c3cc(C)ccc3C)CC2)n1,0,1
COc1ccc(C(O)=C2C(=O)C(=O)N(c3nnc(C)s3)C2c2ccc(Cl)c(Cl)c2)cc1 (centres undefined),1,100*
O=[N+]([O-])C1=Cc2ccccc2OC1c1ccccc1 (centres undefined),x,36
COC(=O)c1ccc(CNC2CCN(c3ccc(C(=O)NC4CC4)cn3)C2)cc1 (centres undefined),-2,11
SMILES,Pf apPOL block,mHTT CaM bind
O=C(Nc1nc(-c2cc3ccccc3oc2=O)cs1)c1ccc(F)cc1,-2,-1
Cc1oc(C2CCN(C(=O)C3CCCO3)CC2)nc1C(=O)N1CCCC1 (centres undefined),-6,1
CCOc1ccc(CNc2ccc3c(c2)ncn3C(C)(C)C)cc1,5,30
CCOC(=O)N1CCc2nc(NC(=O)c3sc4ccccc4c3Cl)sc2C1,-1,53*
O=C1OCCN1C(=O)[C@H]1[C@H](c2ccc(F)cc2)C(c2ccc(F)cc2)=NN1c1ccc(Br)cc1,-6,54*
Fc1ccc(NCc2ccc3c(c2)OCO3)cc1F,2,-3
O=C(NCc1ccccc1Cl)C1CCCN(c2cnn(Cc3ccccc3)c(=O)c2)C1 (centres undefined),-14,4
COc1cc(CCCO)cc(-c2cc(CCCO)cc(OC)c2O)c1O,-2,3
CN1CC(=Cc2ccco2)C(=O)C(=Cc2ccco2)C1,71*,x
O=C1C(=O)N(Cc2ccc(Cl)c(Cl)c2)c2ccc([N+](=O)[O-])cc21,2,91*
O=C(NCC1OCCc2ccccc21)c1ccc(NC(=O)c2ccccc2)cc1 (centres undefined),-4,1
O=C1C(=CC=CC2=C(O)c3ccccc3S2(=O)=O)S(=O)(=O)c2ccccc21,x,57*
O=C1CCCc2oc3ccc(NS(=O)(=O)c4cc([N+](=O)[O-])ccc4Cl)cc3c21,10,27
COc1ccc(C2(CNC(=O)C(=O)NCCC3=CCCCC3)CCCC2)cc1,-7,-15
